# Results reported in PubChem BioAssay.
# Several values for one entry are separate records, joined by “and”; a condition that tells them apart may be missing. Identical values can stand only once. A structure can be active in one record and inactive in another. Activity calls are given as the source filed them.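 The calls were made as follows, unless noted: active = thallium flux through the channel raised or lowered by more than 3 SD from vehicle-only wells, actives on both sides; inactive = the rest.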
# Assays:
# [1] = Wnt pathway potentiators raising nuclear beta-catenin – imaging, WNT3A-conditioned medium, mouse C2C12, NPC library, primary screen (AID 1117326; in the data active = nuclear beta-catenin stimulation mostly above about 4.2%, no sharp cut-off; inactive = mostly below about 10%); settings: stronger effect = higher value
# [2] = stimulators of insulin release from INS-1E, primary screen, cell-based, 5 mM glucose, NPC library (AID 1117329;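 active = compound raises insulin release from rat beta cells at 5 mM glucose, no numeric limit stated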); settings: rat INS-1E insulin secretion, at 10 µM, stronger effect = higher value
# [3] = growth inhibition of GSK3B-pretreated HCT116 cells – cell-based, CellTiter-Glo, 0.2 to 20 µM (AID 1117336;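 active = compounds lowering colon cancer cell viability after pretreatment blocking the GSK3B kinase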); settings: HCT116 viability after GSK3B inhibitor, at 20 µM, stronger effect = higher value
# [4] = inhibition of endothelial tube formation, primary screen, imaging, VEGF stimulated, CD31 staining, tube area, NPC library (AID 1117340;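 active = compound that reduces growth-factor-driven endothelial tube area in a mixed cell culture, no cutoff stated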); settings: VEGF-stimulated ADSC/ECFC co-culture, at 10 µM, stronger effect = higher value
# [5] = GLP1 release stimulators, primary, NCI-H716, NPC library (AID 1117341;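 active = compound raises GLP1 secretion from the human gut endocrine cells, with no numeric limit stated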); settings: NCI-H716 cells, at 10 µM, stronger effect = higher value
# [6] = HCT116 colon cancer cell growth inhibition, primary screen, CellTiter-Glo luminescence, NPC library (AID 1117342;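 active = compounds that lower survival of HCT116 colon cancer cells in the luminescence readout, no numeric limit stated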); settings: at 20 µM (top of the series)
# [7] = reduced SW480 viability measured with CellTiter-Glo, NPC library, primary (AID 1117343;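 active = compounds that lower viability of the colon cancer cells in the luminescence readout, with no numeric limit stated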); settings: CellTiter-Glo luminescence; at 20 µM (top of the series)
# [8] = NPC library primary testing for decreased DLD-1 cell viability via CellTiter-Glo (AID 1117346;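 active = compounds that lower survival of DLD-1 colon cancer cells in the luminescence readout, no cutoff given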); settings: DLD-1 viability, CellTiter-Glo luminescence; at 20 µM (top of the series)
# [9] = target: 6-phosphogluconate dehydrogenase, decarboxylating (Homo sapiens) (UniProt P52209); assay: inhibition of human phosphogluconate dehydrogenase – biochemical, recombinant enzyme, NADPH absorbance, primary screen (AID 1159550;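 active = at least 20% inhibition of 6-phosphogluconate dehydrogenase activity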); settings: recombinant 6PGD, NADPH absorbance 341 nm; at 10 µM; stronger effect = higher value
# 6-phosphogluconate dehydrogenase, decarboxylating (Homo sapiens), sequence (P52209 whole entry, looked up): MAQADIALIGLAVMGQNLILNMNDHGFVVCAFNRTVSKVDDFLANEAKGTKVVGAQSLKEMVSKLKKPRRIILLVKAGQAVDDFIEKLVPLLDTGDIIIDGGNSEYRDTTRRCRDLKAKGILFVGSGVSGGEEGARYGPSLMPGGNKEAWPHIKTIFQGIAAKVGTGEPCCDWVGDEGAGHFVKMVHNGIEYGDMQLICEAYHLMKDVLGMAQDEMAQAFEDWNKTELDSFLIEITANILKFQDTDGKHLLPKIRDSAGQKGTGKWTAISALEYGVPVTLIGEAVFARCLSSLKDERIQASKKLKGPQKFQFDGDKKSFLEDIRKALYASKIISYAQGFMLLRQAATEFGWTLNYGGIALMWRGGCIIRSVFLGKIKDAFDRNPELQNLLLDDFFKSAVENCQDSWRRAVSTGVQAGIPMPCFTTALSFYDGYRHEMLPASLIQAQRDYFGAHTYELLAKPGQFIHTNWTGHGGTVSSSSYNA
# [10] = modulation of C. elegans fzo-1 (AID 1259413; call rule not given here;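 also: fzo-1 mutant C. elegans worms in liquid wells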); settings: C. elegans fzo-1 modulator screen, mean read-out; stronger effect = higher value
# [11] = EMT-state selective cytotoxicity in co-culture – imaging, PC-3E GFP, TEM4-18 mCherry, primary screen (AID 1345086;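 active = compounds killing one labelled cell type while sparing the other, by normalised counts and ratio limits, not self-fluorescent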;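 as to all read-outs here: cells exposed to compound for 72 h before imaging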;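 as to red/green cell ratio (normalised): normalised mesenchymal count divided by normalised epithelial count so high means epithelial killing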); settings: PC-3E GFP / TEM4-18 mCherry co-culture, imaging cell counts, at 1 µM; for red/green cell ratio (normalised): actives lie on both sides, counts scaled to control wells, 1 = unselective
# [12] = MELAS cybrid and Rieske KO viability enhancers – cell-based, MELAS cybrids, Rieske KO mouse fibroblasts, CellTiter-Glo, primary screen (AID 1508586;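 active = mean z-score across replicates of 1.96 or higher in either the MELAS or the Rieske mutant cell line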;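 also: z relative to plate mean and SD of compound and empty wells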); settings: low glucose
# [13] = target: NAD(+) hydrolase SARM1 (Homo sapiens) (UniProt Q6SZW1); assay: blocking NAD cleavage by SARM1 SAM-TIR – cell lysate, NAD-Glo luminescence (AID 1508614;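 active = compound whose remaining NAD level is above about 45 nM, limit read from the data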;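 also: higher remaining NAD means stronger inhibition of SARM1 NADase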); settings: SAM-TIR HEK293T lysate NADase, at 1 µM, stronger effect = higher value
# NAD(+) hydrolase SARM1 (Homo sapiens), sequence (Q6SZW1 whole entry, looked up, the tested form may be a part): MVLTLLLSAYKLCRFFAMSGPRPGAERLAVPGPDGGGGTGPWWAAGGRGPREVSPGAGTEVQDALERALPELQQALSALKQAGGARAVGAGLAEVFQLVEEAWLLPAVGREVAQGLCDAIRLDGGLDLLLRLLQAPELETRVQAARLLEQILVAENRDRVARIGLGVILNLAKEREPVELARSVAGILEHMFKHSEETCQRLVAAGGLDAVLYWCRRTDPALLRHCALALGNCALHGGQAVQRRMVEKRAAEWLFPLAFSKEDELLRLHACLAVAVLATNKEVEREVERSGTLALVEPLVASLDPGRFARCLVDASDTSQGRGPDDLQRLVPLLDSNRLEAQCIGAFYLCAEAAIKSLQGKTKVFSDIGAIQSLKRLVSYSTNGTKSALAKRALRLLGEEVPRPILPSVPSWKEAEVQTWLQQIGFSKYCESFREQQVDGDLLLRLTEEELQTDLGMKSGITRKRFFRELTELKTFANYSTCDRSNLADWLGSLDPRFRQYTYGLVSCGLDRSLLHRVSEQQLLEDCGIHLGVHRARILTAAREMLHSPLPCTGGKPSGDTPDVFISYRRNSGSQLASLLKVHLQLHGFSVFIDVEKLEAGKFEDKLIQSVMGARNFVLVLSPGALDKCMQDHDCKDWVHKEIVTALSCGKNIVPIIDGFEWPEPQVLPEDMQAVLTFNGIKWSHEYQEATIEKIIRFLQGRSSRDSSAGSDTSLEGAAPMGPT
# [14] = target: Mitogen-activated protein kinase 7 (Homo sapiens) (UniProt Q13164); assay: Gal4-ERK5 driven luciferase induction – cell-based, HTS, primary screen (AID 1508626;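 active = luciferase signal above three times the same-plate solvent-only control wells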;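 also: luciferase driven by Gal4-ERK5 fusion binding five Gal4 sites before minimal TATA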); settings: HeLa Gal4-ERK5 transactivation, 18 h, at 5 µM, stronger effect = higher value
# Mitogen-activated protein kinase 7 (Homo sapiens), sequence (Q13164 whole entry, looked up, the tested form may be a part): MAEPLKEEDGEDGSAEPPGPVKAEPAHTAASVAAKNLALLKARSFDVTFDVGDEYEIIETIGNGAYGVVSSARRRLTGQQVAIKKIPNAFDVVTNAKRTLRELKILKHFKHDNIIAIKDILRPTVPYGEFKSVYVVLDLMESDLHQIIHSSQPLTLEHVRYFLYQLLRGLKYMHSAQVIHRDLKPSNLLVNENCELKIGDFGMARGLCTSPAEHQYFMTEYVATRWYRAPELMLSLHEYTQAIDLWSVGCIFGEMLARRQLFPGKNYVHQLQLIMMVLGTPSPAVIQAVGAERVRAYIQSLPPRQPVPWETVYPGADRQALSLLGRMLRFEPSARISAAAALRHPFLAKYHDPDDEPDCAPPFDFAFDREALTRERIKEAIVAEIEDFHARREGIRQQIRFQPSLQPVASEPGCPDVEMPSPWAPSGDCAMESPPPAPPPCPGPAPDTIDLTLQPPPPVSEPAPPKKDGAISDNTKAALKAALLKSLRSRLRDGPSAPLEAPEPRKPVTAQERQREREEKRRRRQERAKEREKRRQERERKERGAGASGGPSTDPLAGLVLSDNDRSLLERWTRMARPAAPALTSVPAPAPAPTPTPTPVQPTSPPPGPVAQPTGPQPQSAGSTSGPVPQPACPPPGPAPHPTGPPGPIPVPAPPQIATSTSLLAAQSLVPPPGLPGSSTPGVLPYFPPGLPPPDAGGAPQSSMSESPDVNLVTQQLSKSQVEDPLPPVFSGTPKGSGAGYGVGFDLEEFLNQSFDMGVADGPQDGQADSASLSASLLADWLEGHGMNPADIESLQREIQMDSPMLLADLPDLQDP
# [15] = system: F380Y; assay: BK channel mutant inhibitors and activators – cell-based, U2OS BacMam, thallium flux, beta subunits, selectivity assay, profiling panel (AID 1259406); settings: U2OS BacMam BK variants, at 30 µM;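 also: initial slope of Thallos dye fluorescence rise after thallium is added; log ratio against the mean of 0.3% DMSO vehicle wells on the same plate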
# [16] = system: F380Y/beta1; assay: as above; settings: U2OS BacMam BK variants, at 30 µM
# [17] = system: F380Y/beta2Delta; assay: as above; settings: U2OS BacMam BK variants, at 30 µM
# [18] = growth inhibition, single agents and combos, ICB984, cell-based, cisplatin or BGB combos, synergistic combos for chromothripsis tumors (AID 1671451; call rule not given here;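 also: cells exposed for 96 hours before readout; 0% = vehicle DMSO and 100% = killing by high DMSO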); settings: ICB984 medulloblastoma cells, drug combinations, stronger effect = higher value
# [19] = viability loss with induced miR-34 in A549 – imaging, A549 dox-inducible miR-34, nuclei and caspase counts, primary screen (AID 1347080;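 active = compounds whose cell count with miR-34 switched on is under 0.7 times the count with it off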); settings: A549 miR-34 inducible, Hoechst nuclei count, 48 h
# [20] = measured here: epithelial PC-3E GFP cell survival
# [21] = measured here: mesenchymal TEM4-18 mCherry cell survival
# [22] = MELAS cybrid survival, CellTiter-Glo 48 h, stronger effect = higher value
# [23] = Rieske KO mouse fibroblast survival, CellTiter-Glo 72 h
structure (smiles),measurement,setting,value
c1ccc2[nH]c(-c3cscn3)nc2c1,nuclear beta-catenin stimulation,[1]; at 10 µM,1.5% (inactive)
same,nuclear beta-catenin stimulation,"[1]; stimulation, at 2 µM",1.4%
same,insulin secretion stimulation,[2],-1.2% (inactive)
same,viability decrease,[3],-3.75% (inactive)
same,tube area decrease,[4],13.1% (inactive)
same,GLP1 secretion stimulation,[5],4.2% (inactive)
same,inhibition of viability,[6],5.1% (inactive)
same,viability decrease (inhibition),[7],-9.9% (inactive)
same,viability decrease (inhibition),[8],-17.1% (inactive)
same,inhibition,[9],2.18% (inactive)
same,mean signal,[10],278 (inactive)
same,red/green cell ratio (normalised),[11],1.18 (inactive)
same,normalised cell number,[11]; [20],0.98
same,normalised cell number,[11]; [21],1.16
same,z-score,[12]; [22],-0.164 (inactive) and 2.01 (active)
same,z-score,[12]; [23],0.655 and 0.153
same,remaining NAD,[13],10 nM (inactive)
same,luciferase signal,[14],12 AU (inactive)
same,log fold change Tl+ flux,[15],-0.0155 (inactive)
same,log fold change Tl+ flux,[16],-0.00469 (inactive)
same,log fold change Tl+ flux,[17],-0.00898 (inactive)
Cn1cnc([N+](=O)[O-])c1Sc1ncnc2nc[nH]c12,nuclear beta-catenin stimulation,[1]; at 10 µM,1.2% (inactive)
same,nuclear beta-catenin stimulation,"[1]; stimulation, at 2 µM",0.7%
same,insulin secretion stimulation,[2],0.2% (inactive)
same,viability decrease,[3],42% (active)
same,tube area decrease,[4],29.1% (inactive)
same,GLP1 secretion stimulation,[5],4.1% (inactive)
same,inhibition of viability,[6],99.5% (active)
same,viability decrease (inhibition),[7],77.3% (active)
same,viability decrease (inhibition),[8],35.5% (active)
same,inhibition,[9],2.32% (inactive)
same,mean signal,[10],260 (inactive)
same,red/green cell ratio (normalised),[11],0.98 (inactive)
same,normalised cell number,[11]; [20],1.13
same,normalised cell number,[11]; [21],1.11
same,z-score,[12]; [22],0.345 (inactive) and 1.98 (active)
same,z-score,[12]; [23],0.8 and 0.138
same,remaining NAD,[13],10 nM (inactive)
same,luciferase signal,[14],408 AU (active)
same,inhibition,"[18]; BGB IC20 combo, at 0.005 µM",-7.33% and 0.138%
same,inhibition,"[18]; BGB IC40 combo, at 0.005 µM",-44% and -68.5%
same,inhibition,"[18]; BGB IC40 combo, at 0.05 µM",-15.3% and -11.2%
same,inhibition,[18]; at 0.5 µM,-19.6% (inactive) and -22.9% (inactive)
same,inhibition,"[18]; cisplatin combo, at 0.05 µM",-15.3% and -15.6%
same,inhibition,"[18]; cisplatin combo, at 0.5 µM",-29.3% and -25.2%
same,inhibition,"[18]; cisplatin combo, at 5 µM",-23% and 1.4%
same,inhibition,"[18]; measured here: 5 uM single agent, at 5 µM",-20.7% and -15.2%
same,log fold change Tl+ flux,[15],-0.0816 (inactive)
same,log fold change Tl+ flux,[16],-0.0302 (inactive)
same,log fold change Tl+ flux,[17],-0.0522 (inactive)
O=C1C(CCS(=O)c2ccccc2)C(=O)N(c2ccccc2)N1c1ccccc1 (stereo not given),nuclear beta-catenin stimulation,[1]; at 10 µM,0.9% (inactive)
same,nuclear beta-catenin stimulation,"[1]; stimulation, at 2 µM",0%
same,insulin secretion stimulation,[2],2.6% (inactive)
same,viability decrease,[3],-21% (inactive)
same,tube area decrease,[4],1% (inactive)
same,GLP1 secretion stimulation,[5],-0.7% (inactive)
same,inhibition of viability,[6],-1.5% (inactive)
same,viability decrease (inhibition),[7],15.3% (inactive)
same,viability decrease (inhibition),[8],-15.6% (inactive)
same,inhibition,[9],-6.96% (inactive)
same,mean signal,[10],224 (inactive)
same,red/green cell ratio (normalised),[11],1.33 (inactive)
same,normalised cell number,[11]; [20],0.93
same,normalised cell number,[11]; [21],1.24
same,fold change,"[19]; stronger effect = lower value, cell number ratio, induced over uninduced",1.01 (inactive) and 1 (inactive) and 0.826 (inactive)
same,fold change,[19]; measured here: relative caspase fold change +Dox/-Dox,1.95 and 1.38 and 4.04
same,cell count,"[19]; measured here: total cells with miR-34 induction, stronger effect = lower value",11300 and 8240 and 10300
same,cell count,[19]; measured here: total cells without miR-34 induction,11300 and 8200 and 12500
same,z-score,[12]; [22],0.278 (inactive)
same,z-score,[12]; [23],0.23
same,remaining NAD,[13],10 nM (inactive)
same,luciferase signal,[14],104 AU (inactive)
same,log fold change Tl+ flux,[15],-0.0134 (inactive)
same,log fold change Tl+ flux,[16],0.0248 (inactive)
same,log fold change Tl+ flux,[17],0.0447 (inactive)
